Assay results taken from the supplement of paper PMC9588786.
± gives the standard deviation of the averaged measurements.

Each compound was assayed on HT-1080 (assay: relative cell viability with RSL3 co-treatment (fraction of control); higher = stronger protection from RSL3-induced ferroptosis (higher viability)). Conditions: 10 µM.
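Further: viability read as CCK-8 absorbance at 450 nm in cells co-exposed to the GPX4 inhibitor RSL3, relative to a 0.01% DMSO vehicle control.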

| Compound | relative cell viability |
| --- | --- |
| C=CCc1ccc(O)c(-c2ccc(O)c(CC=C)c2)c1 [Honokiol] | 0.85 ± 0.04 |
| N#CC(=C(/N)Sc1ccccc1N)/C(C#N)=C(\N)Sc1ccccc1N | 0.84 ± 0.017 |
| O=C(Cc1ccc(-c2ccc(OCCN3CCOCC3)cc2)cn1)NCc1ccccc1 | 0.627 ± 0.16 |
| CN1CCC(Nc2nc(Nc3ccc(Oc4ccccc4)cc3)c3c(=O)[nH]cc(Br)c3n2)CC1 | 0.68 ± 0.087 |
| CS(=O)(=O)c1cccc(CNc2nc(Nc3ccc4c(c3)CCC(=O)N4)ncc2C(F)(F)F)c1 | 0.91 ± 0.085 |
| Cc1cc(O)c2c(c1)C(=O)c1cccc(O)c1C2=O [Chrysophanic Acid] | 0.6567 ± 0.0058 |
| CCCNC(=O)Nc1ccc(Oc2ncnc3cc(OC)c(OC)cc23)cc1Cl | 0.757 ± 0.42 |
| COc1cc(OC)c(/C=C/S(=O)(=O)Cc2ccc(OC)c(NCC(=O)O)c2)c(OC)c1 | 0.7 ± 0.026 |
| COc1cc(Nc2ncc(F)c(Nc3ccc4c(n3)NC(=O)C(C)(C)O4)n2)cc(OC)c1OC | 0.88 ± 0.095 |
| Cc1cc(Nc2cc(N3CCN(C)CC3)nc(Sc3ccc(NC(=O)C4CC4)cc3)n2)n[nH]1 [Tozasertib (VX-680, MK-0457)] | 0.71 ± 0.01 |
| CC(C)(C)c1nc(-c2cccc(NS(=O)(=O)c3c(F)cccc3F)c2F)c(-c2ccnc(N)n2)s1 | 0.577 ± 0.11 |
| CN1CCCN(C(=O)c2cccc(-c3ccc(/C=C4/C(=O)Nc5ccc(Cl)cc54)o3)c2)CC1 | 0.743 ± 0.061 |
| CC(C)NC[C@@H](C(=O)N1CCN(c2ncnc3c2[C@H](C)C[C@H]3O)CC1)c1ccc(Cl)cc1 [Ipatasertib (GDC-0068)] | 0.697 ± 0.12 |
| O=C(NC[C@H](O)CO)c1ccncc1Nc1ccc(I)cc1F | 0.803 ± 0.076 |
| NC(=O)c1ncn([C@@H]2O[C@H](CO)[C@@H](O)[C@H]2O)c1N [AICAR (Acadesine)] | 1.03 ± 0.011 |
| COc1cc2c(Nc3ccc(NC(=O)c4ccccc4)cc3)ncnc2cc1OCCCN1CCOCC1 | 0.717 ± 0.23 |
| CC(C)n1nc(-c2ccc3oc(N)nc3c2)c2c(N)ncnc21 | 0.787 ± 0.058 |
| Cc1[nH]nc2ccc(-c3cncc(OC[C@@H](N)Cc4ccccc4)c3)cc12 | 0.59 ± 0.02 |
| CNc1nc(-c2ccc3c(N)n[nH]c3c2)cc(N2C[C@@H](C(=O)NC3CCCCC3)CC[C@H]2C)n1 | 0.647 ± 0.13 |
| O=C(O)[C@]1(Cc2cccc(Nc3nccs3)n2)CC[C@@H](Oc2cccc(Cl)c2F)CC1 | 1.02 ± 0.14 |

| Compound | relative cell viability |
| --- | --- |
| CC[C@H](Nc1ncnc2[nH]cnc12)c1nc2cccc(F)c2c(=O)n1-c1ccccc1 [Idelalisib (CAL-101, GS-1101)] | 0.753 ± 0.031 |
| O=C(/C=C/c1ccc2ccccc2n1)c1ccncc1 | 0.64 ± 0.075 |
| NC(=O)Nc1sc(-c2ccc(F)cc2)cc1C(N)=O | 0.87 ± 0.046 |
| C=CC(=O)Nc1ccc(CN2C(=O)N(c3cc(OC)cc(OC)c3)Cc3cnc(Nc4ccc(N5CCN(C)CC5)cc4)nc32)cc1 | 0.56 ± 0.01 |
| CN1CCN(c2ccc(C(=O)Nc3n[nH]c4ccc(Cc5cc(F)cc(F)c5)cc34)c(NC3CCOCC3)c2)CC1 [Entrectinib (RXDX-101)] | 0.537 ± 0.045 |
| COc1cc2nccc(Oc3ccc(NC(=O)Nc4cc(C)on4)c(Cl)c3)c2cc1OC [Tivozanib (AV-951)] | 0.23 ± 0.11 |
| CN1CCN(Cc2ccc(-c3cnc4[nH]cc(-c5ccc6[nH]ccc6c5)c4c3)cc2)CC1 | 0.497 ± 0.04 |
| CN1CCN(c2ccc3nc(-c4c(N)c5c(F)cccc5[nH]c4=O)[nH]c3c2)CC1 [Dovitinib (TKI-258, CHIR-258)] | 0.827 ± 0.1 |
| O=C(NCCCNc1nc(Nc2cccc(NC(=O)N3CCCC3)c2)ncc1I)c1cccs1 | 0.657 ± 0.011 |
| O=c1sn(-c2cccc3ccccc23)c(=O)n1Cc1ccccc1 [Tideglusib] | 0.74 ± 0.035 |
| c1cc(-c2cnn3cc(-c4ccc(OCCN5CCCCC5)cc4)cnc23)ccn1 [Dorsomorphin 2HCl] | 0.463 ± 0.18 |
| Cc1cc(C(C)Nc2ccccc2)c2nc(N3CCOCC3)cc(=O)n2c1 (centres undefined) | 0.627 ± 0.059 |
| O=c1ncn2nc(Sc3ccc(F)cc3F)ccc2c1-c1c(Cl)cccc1Cl | 0.5 ± 0.14 |
| CCN1CCN(Cc2ccc(-c3cc4c(N[C@H](C)c5ccccc5)ncnc4[nH]3)cc2)CC1 | 0.49 ± 0.02 |
| Cc1cc(C(=O)NOCCO)c(Nc2ccc(I)cc2F)n(C)c1=O | 0.793 ± 0.16 |
| Cc1cc(Nc2cc(CN3CCOCC3)c3nc(C)c(Cc4ccc(Cl)cc4F)n3n2)n[nH]1 | 0.383 ± 0.095 |
| CNC(=O)c1cccc(-c2ccc3c(N4CCOC[C@@H]4C)nc(N4CCOC[C@@H]4C)nc3n2)c1 [Vistusertib (AZD2014)] | 0.52 ± 0.18 |
| C1=N/C2=N/c3ccc(OCCN4CCCC4)c(c3)COC/C=C/COCc3cccc(c3)C(=C1)N2 [Pacritinib (SB1518)] | 0.467 ± 0.096 |
| Nc1cc(C(F)(F)F)c(-c2cc(N3CCOCC3)nc(N3CCOCC3)n2)cn1 [Buparlisib (BKM120, NVP-BKM120)] | 0.643 ± 0.031 |
